Source: PubChem
This is a sample that favours compounds with a hit; in the whole collection about 1.9% have one here.
SDO1 yeast rescue = restores growth of sdo1-depleted yeast. z-score at 10 µM. actives 0.21% (n = 140,000). S. cerevisiae sdo1-depleted JHY4D growth rescue, OD600 30 h; stronger effect = higher value; pdr5 snq2 efflux-pump mutant strain. AID 817;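 active = z-score above 3 at both the 24 hr and the 30 hr optical density reads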;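 note: z-score against mean and SD of all compound wells on the same plate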
S1P2 antag = antagonists of human S1P2 receptor; cell-based S1P2 antagonist assay, inhibition at 5 uM; inhibition, % at 5 µM; actives 0.21% (n = 97,000); AID 736; in the data active = inhibition above about 45%;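 note: CRE beta-lactamase reporter cells expressing human S1P2 stimulated with S1P; 0% = agonist at EC80 alone and 100% = agonist plus reference antagonist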
S1P2 ag = S1P2 (human) receptor agonism | O95136 | S1P2-expressing cell line, agonist reporter read-out | activation, % at 4.5 µM | actives 0.46% (n = 97,000) | AID 729; in the data active = activation above about 16%;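 note: 0% = vehicle low control and 100% = maximal reference agonist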
FAK blocker = blocks human focal adhesion kinase activity; Q05397; biochemical FAK kinase activity assay; inhibition, %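 (tested at 7 µM)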; actives 0.84% (n = 97,000); AID 727; in the data active = inhibition above about 19%;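 note: 0% = DMSO and 100% = reference compound high control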
GALR2 agonist = agonists of human galanin receptor 2 (GALR2). O43603. GALR2-expressing cells, agonist activation read-out. activation, % (no concentration beside the values). actives 0.48% (n = 140,000); in the data active = activation above about 5%, passing the limit was not always enough;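 note: 0% = vehicle buffer wells and 100% = reference agonist at full effect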
Target sequence (O43603 whole entry, looked up): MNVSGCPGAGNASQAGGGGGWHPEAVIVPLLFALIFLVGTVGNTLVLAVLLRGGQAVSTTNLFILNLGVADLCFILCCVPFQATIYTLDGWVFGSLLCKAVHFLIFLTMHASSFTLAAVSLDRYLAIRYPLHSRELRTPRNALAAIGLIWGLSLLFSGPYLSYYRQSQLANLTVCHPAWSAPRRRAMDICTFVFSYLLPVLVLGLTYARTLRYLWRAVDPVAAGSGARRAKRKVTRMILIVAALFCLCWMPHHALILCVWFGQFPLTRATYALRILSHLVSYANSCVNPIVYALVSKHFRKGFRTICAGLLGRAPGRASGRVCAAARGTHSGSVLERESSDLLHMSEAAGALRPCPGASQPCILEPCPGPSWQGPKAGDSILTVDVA
GALR2 antag = antagonists of human galanin receptor 2 (GALR2); O43603; GALR2-expressing cells, antagonist mode; inhibition, % at 4 µM; actives 0.39% (n = 140,000); AID 828; in the data active = inhibition above about 27%;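 note: cells stimulated with galanin 1-16 at roughly its EC80; 0% = agonist challenge control and 100% = basal control without agonist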
An asterisk follows results filed as active; · = no result given.

SMILES	SDO1 yeast rescue	S1P2 antag	S1P2 ag	FAK blocker	GALR2 agonist	GALR2 antag
COc1ccc(C(=O)COC(=O)CNS(=O)(=O)c2ccc(C)cc2)cc1	0.33	·	·	·	-1	-7
COC(=O)Nc1ccc(S(=O)(=O)N2CCCC(C(=O)NC3CCS(=O)(=O)C3)C2)cc1 (stereo not given)	0.58	·	·	·	-2	6
O=C(CSc1nnc(Cc2ccccc2)o1)N1CCc2ccccc21	-0.21	-5	-2	1	-3	4
COC(=O)C1=CN(C)C=C(C(=O)OC)C1c1ccccc1Cl	0.61	-24	23*	2	16*	-10
COc1ccc(-c2nnn(CC(=O)N3CCOCC3)n2)cc1	0.1	-22	-2	0	0	-2
C/C(=N/NC(=O)c1cccs1)c1ccc(NC(=O)COc2ccc(Cl)cc2Cl)cc1	-0.47	-15	-7	-1	-3	-9
CCCCOc1ccccc1C1C(C(=O)OC)=CN(CC)C=C1C(=O)OC	-1.1	-47	24*	1	16*	-7
C/C=C(/C)C(=O)OC1c2c(ccc3ccc(=O)oc23)OC(C)(C)C1OC(C)=O (stereo not given)	-1.7	-5	20*	2	0	-2
Cc1cc(C)c(S(=O)(=O)Nc2cccc(/C=C/C(=O)O)c2)c(C)c1	0.92	·	·	·	0	-3
N=C(N)SCc1nc2ccccc2c(=O)n1-c1ccccc1Cl	-0.47	7	-9	4	-2	2
OCCN(CCO)c1ncnc2c1sc1nc(N3CCOCC3)c3c(c12)CCCC3	0.68	-51	23*	-1	1	2
Cc1nc2sc3c(NCc4ccco4)ncnc3c2c2c1COC(C)(C)C2	-0.08	-34	26*	14	-2	-14
Cc1ccccc1NC(=O)Nc1nnc(Cc2ccc([N+](=O)[O-])cc2)s1	-0.88	·	·	·	0	13
CCc1c(C)nc2ncnn2c1NCCc1ccc(OC)c(OC)c1	0.01	7	-16	6	-2	5
CCOc1ccc(Cn2c3ccc(OC)cc3c3nc4ccccc4nc32)cc1	0.78	·	·	·	-2	7
CCOC(=O)c1cc2c(=O)n3ccccc3nc2n(C(C)C)c1=NC(=O)c1ccncc1	-0.89	-8	18*	5	7	-9
COc1cc(C(=O)Nc2sc3c(c2C(=O)NCc2ccco2)CCCC3)cc(OC)c1OC	-1.4	-21	23*	-2	0	-7
CCOC(=O)c1c(NC(=O)c2cccc(N3C(=O)CCC3=O)c2)sc(C)c1C	-0.97	-10	16*	3	-2	3
CC(=O)SCCC(=O)Nc1ccccc1	0.11	11	-3	-2	-1	11
O=S1(=O)C=C(Sc2nc3ccccc3s2)c2ccccc21	-2.5	·	·	·	0	74*
CCNc1ccc2c(Cl)cc(=O)oc2c1	0.5	47*	-5	2	6	16
CC(=O)NC1=NN(C(C)=O)C(C)(CS(=O)(=O)c2ccc(Cl)cc2)S1 (stereo not given)	1.3	-1	-5	0	-2	2
CC(C)CCOc1ccc(C(=O)CCNC(C)C(=O)O)cc1 (stereo not given)	-0.79	·	·	·	-1	0
Nc1ncnc2nc(SCC(=O)N3CCN(c4ccccc4)CC3)[nH]c12	0.31	-12	-8	4	-1	-12
Cc1ccccc1-n1nc(C(=O)c2cccs2)cc(-c2nc3ccccc3[nH]2)c1=N	-0.42	-12	24*	6	-3	12
SMILES	SDO1 yeast rescue	S1P2 antag	S1P2 ag	FAK blocker	GALR2 agonist	GALR2 antag
CCC(C)NC(=O)C1CCN(c2nc(OC)nc(OC)n2)CC1 (stereo not given)	0.26	-4	22*	1	-2	-3
Cn1c(=O)c2c(-c3ccccc3)n(Cc3ccccn3)cc2n(C)c1=O	-0.51	9	-6	-2	0	-1
CCN1C=C(C(=O)OC)C(c2cccc(C)c2)C(C(=O)OC)=C1	-0.49	-9	13	-2	14*	6
COc1ccccc1N1CCN(S(=O)(=O)c2ccc3c4c(cccc24)C(=O)N3C)CC1	-0.9	7	-5	4	-1	-1
Cc1cccn2c(=O)c3cc(C(=O)NCCc4ccccc4)c(=N)n(CCCn4ccnc4)c3nc12	0.63	-98	64*	-3	8	-5
CN(C)c1nc(N)nc(CSc2n[nH]c(-c3ccccc3)n2)n1	0.91	-30	31*	1	-2	-1
COc1cc(/C=C(/C#N)c2ccc(F)cc2)ccc1Oc1ccc([N+](=O)[O-])cn1	-0.63	·	·	·	-2	-1
O=C(Nc1cccc(O)c1)c1cc(S(=O)(=O)N2CCCC2)ccc1Cl	-0.84	-14	2	0	1	-14
